Experimental data as given in PubChem BioAssay (EPA / NIEHS).
Results filed as inconclusive are left out. Active and inactive are the calls of the source. How the source made its calls, unless noted: active means hit-call score of the fitted dose curve at least 0.9, where 1 is the maximum; inconclusive means response in the unintended direction; inactive means score below 0.9.

Columns and labels:
[1] = target: human Retinoic Acid Receptor beta (RARb), RARB (gene 5915) (UniProt P10826); test: ATG_RARb_TRANS: Attagene TRANS-FACTORIAL HepG2 Assay for human Retinoic Acid Receptor beta (AID 2283004)
Summary of the method: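 Transient transfection of HepG2 with multiple reporter units → chemical dosing, 24 h → total RNA isolation → RT with oligo(dT) → reporter-specific PCR, 6-FAM primer extension, HpaI digest → capillary electrophoresis. Positive direction vs DMSO control.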

[2] = target: Retinoic acid receptor alpha (Homo sapiens) (UniProt P10276); test: ATG_RARa_TRANS: Attagene TRANS-FACTORIAL HepG2 Assay for human Retinoic Acid Receptor alpha (RARa) (AID 2283005)
Summary of the method: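 HepG2 cells transiently transfected with multiple reporter units expressing chimeric RARα-GAL4 fusion, with GAL4-UAS-driven reporters. After 24 h compound exposure, reporter mRNA induction quantified by RT-PCR and capillary electrophoresis with fluorescent labeling; gain-of-signal fitted relative to DMSO control.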

[3] = target: Peroxisome proliferator-activated receptor gamma (Homo sapiens) (UniProt P37231); test: ATG_PPARg_TRANS: Attagene TRANS-FACTORIAL HepG2 Assay for human Peroxisome Proliferator-activated Receptor-gamma (PPARg) (AID 2283007)
Summary of the method: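 Transient transfection of HepG2 with GAL4-UAS-driven reporter units; chemical dosing 24 h; total RNA → oligo(dT) RT → PCR with reporter primers → 6-FAM primer extension → HpaI digest 2 h 37 C → capillary electrophoresis. Positive direction vs DMSO.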

[4] = target: Nuclear receptor subfamily 1 group I member 2 (Homo sapiens) (UniProt O75469); test: ATG_PXR_TRANS: Attagene TRANS-FACTORIAL HepG2 Assay for human Pregnane X Receptor (PXR) (AID 2283008)
Summary of the method: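 HepG2 transfected (FuGene 6) with GAL4-UAS reporter units + PXR-Gal4 chimera; dosed 24 h. Total RNA → oligo(dT) RT → PCR → 6-FAM primer extension → HpaI cut → CE. Gain-of-signal vs DMSO.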

[5] = target: human Retinoic Acid Receptor gamma (RARg), RARG (gene 5916) (UniProt P13631); test: ATG_RARg_TRANS: Attagene TRANS-FACTORIAL HepG2 Assay for human Retinoic Acid Receptor gamma (RARg) (AID 2283009)
Summary of the method: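 Transactivation of exogenous RARg-Gal4 fusion measured as reporter transcript induction after 24 h in transfected HepG2 cells. RNA reverse-transcribed, amplified, fluorescently labeled and resolved by capillary electrophoresis; increase relative to DMSO.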

[6] = target: human Vitamin D Receptor (VDR), VDR (gene 7421) (UniProt P11473); test: ATG_VDR_TRANS: Attagene TRANS-FACTORIAL HepG2 Assay for human Vitamin D Receptor (VDR) (AID 2283022)
Summary of the method: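 Steps: transfect HepG2 with GAL4-UAS-driven reporter constructs; dose compounds 24 h; isolate RNA, reverse-transcribe, PCR-amplify with 6-FAM-labelled primer extension and HpaI digestion; quantify fragments by capillary electrophoresis relative to DMSO.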

[7] = read-out: Intercellular Adhesion Molecule 1 (ICAM1), ICAM1 (gene 3383); test: BSK_3C_ICAM1: BioMAP Diversity Plus: 3C Assay for Intercellular Adhesion Molecule 1 (ICAM1) Biomarker Activity (AID 2283003; active means hit-call score of the fitted dose curve at least 0.9, where 1 is the maximum; inactive means score below 0.9); settings: primary human endothelial cells (HUVEC); actives raise or lower the signal
Summary of the method: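 ELISA readout of ICAM1 in human umbilical vein endothelial cells in the 3C system, taken 24 h post-dose. Gain or loss of signal versus DMSO was fitted in both directions, with SRB total-protein staining run in parallel.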

[8] = BSK_3C_Proliferation: Cell Proliferation Assessment in the BioMAP Diversity Plus: 3C Assay (AID 2283006; active means hit-call score of the fitted dose curve at least 0.9, where 1 is the maximum; inactive means score below 0.9;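 on AC50: potency may reflect either rise or fall in cell number versus DMSO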); settings: primary human endothelial cells (HUVEC)
Summary of the method: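 Proliferation as total protein: sulforhodamine B (0.1%) stain of TCA-fixed subconfluent human umbilical vein endothelial cells, absorbance 560 nm, 48 h after dosing. Activity fitted in both directions against DMSO baseline.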

[9] = target: Retinoic acid receptor RXR-alpha (Homo sapiens) (UniProt P19793); test: ATG_RXRa_TRANS: Attagene TRANS-FACTORIAL HepG2 Assay for human Retinoid X Receptor alpha (RXRa) (AID 2283012)
Summary of the method: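 TRANS format reporting activity of exogenous RXRa-Gal4 chimera in transiently transfected HepG2, 24 h exposure. Reporter transcripts quantified by RT-PCR with capillary electrophoresis, with gain of signal scored relative to DMSO.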

[10] = target: human Retinoid X Receptor beta (RXRb), RXRB (gene 6257) (UniProt P28702); test: ATG_RXRb_TRANS: Attagene TRANS-FACTORIAL HepG2 Assay for human Retinoid X Receptor beta (RXRb) (AID 2283013)
Summary of the method: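 Readout is reporter transcript induction after 24 h dosing. It is measured by RT-PCR of total RNA followed by fluorescent capillary electrophoresis. HepG2 liver cells carry transfected multiple reporter units driven by an exogenous RXRb-Gal4 fusion; activity is relative to DMSO.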

[11] = target: human Thyroid Receptor alpha (THRa1), THRA (gene 7067) (UniProt P10827); test: ATG_THRa1_TRANS: Attagene TRANS-FACTORIAL HepG2 Assay for human Thyroid Receptor alpha (THRa1) (AID 2283014)
Summary of the method: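 Reporter transcript induction, read by capillary electrophoresis of 6-FAM-labelled RT-PCR products, reflects activity of a transfected THRa1-Gal4 fusion in HepG2 liver cells. Cells were dosed for 24 h; activity was fitted in the positive direction against DMSO.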

[12] = read-out: E-selectin (Homo sapiens) (UniProt P16581); test: BSK_3C_Eselectin: BioMAP Diversity Plus: 3C Assay for Eselectin Biomarker Activity (AID 2283015; active means hit-call score of the fitted dose curve at least 0.9, where 1 is the maximum; inactive means score below 0.9); settings: primary human endothelial cells (HUVEC); actives raise or lower the signal
Summary of the method: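 ELISA read-out of E-selectin on endothelial monolayers after 24 h chemical treatment. Human umbilical vein primary cells served as the system, with DMSO defining baseline activity for bidirectional fitting.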

[13] = read-out: Interleukin-1 alpha (IL1a), IL1A (gene 3552); test: BSK_BE3C_IL1a: BioMAP Diversity Plus: BE3C Assay for Interleukin-1 alpha (IL1a) Biomarker Activity (AID 2283016; active means hit-call score of the fitted dose curve at least 0.9, where 1 is the maximum; inactive means score below 0.9); settings: primary human bronchial epithelial cells; actives raise or lower the signal
Summary of the method: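 IL-1a measured by ELISA after 24 h treatment of human primary bronchial epithelial cells, with gain or loss of signal fitted versus DMSO. Parallel cultures stained with SRB gauge overt cytotoxicity.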

[14] = read-out: Monocyte Chemoattractant Protein-1 (MCP1), CCL2 (gene 6347); test: BSK_3C_MCP1: BioMAP Diversity Plus: 3C Assay for Monocyte Chemoattractant Protein-1 (MCP1) Biomarker Activity (AID 2283017; active means hit-call score of the fitted dose curve at least 0.9, where 1 is the maximum; inactive means score below 0.9); settings: primary human endothelial cells (HUVEC); actives raise or lower the signal
Summary of the method: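 ELISA read-out of MCP-1 from human umbilical vein endothelial cell cultures harvested 24 h post-dosing. Gain or loss of signal was fitted relative to DMSO.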

[15] = read-out: Monocyte Chemoattractant Protein-1 (MCP1), CCL2 (gene 6347); test: BSK_4H_MCP1: BioMAP Diversity Plus: 4H Assay for Monocyte Chemoattractant Protein-1 (MCP1) Biomarker Activity (AID 2283018; active means hit-call score of the fitted dose curve at least 0.9, where 1 is the maximum; inactive means score below 0.9); settings: primary human endothelial cells (HUVEC); actives raise or lower the signal
Summary of the method: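 ELISA of MCP-1 (CCL2) 24 h after chemical dosing of HUVEC in the BioMAP 4H system. Gain or loss versus DMSO fitted; parallel SRB staining (560 nm) tracked overt cytotoxicity.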

[16] = read-out: Human Leukocyte Antigen - DR isotype (HLADR), HLA-DRA (gene 3122); test: BSK_3C_HLADR: BioMAP Diversity Plus: 3C Assay for Human Leukocyte Antigen - DR isotype (HLADR) Biomarker Activity (AID 2283019; active means hit-call score of the fitted dose curve at least 0.9, where 1 is the maximum; inactive means score below 0.9); settings: primary human endothelial cells (HUVEC); actives raise or lower the signal
Summary of the method: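 ELISA readout of surface HLA-DR on human umbilical vein endothelium, taken 24 h after chemical treatment. Gain- and loss-of-signal were both fitted relative to DMSO.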

[17] = read-out: Interleukin-8 (IL8), CXCL8 (gene 3576); test: BSK_3C_IL8: BioMAP Diversity Plus: 3C Assay for Interleukin-8 (IL8) Biomarker Activity (AID 2283020; active means hit-call score of the fitted dose curve at least 0.9, where 1 is the maximum; inactive means score below 0.9); settings: primary human endothelial cells (HUVEC); actives raise or lower the signal
Summary of the method: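 IL-8 was measured by ELISA in HUVEC cultures 24 h after chemical dosing, with gain or loss of signal fitted relative to DMSO. Parallel SRB total-protein staining tracked overt cytotoxicity.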

Measured: AC50

Chain of human Retinoid X Receptor beta (RXRb), RXRB (gene 6257) (P28702 whole entry, looked up, the tested form may be a part): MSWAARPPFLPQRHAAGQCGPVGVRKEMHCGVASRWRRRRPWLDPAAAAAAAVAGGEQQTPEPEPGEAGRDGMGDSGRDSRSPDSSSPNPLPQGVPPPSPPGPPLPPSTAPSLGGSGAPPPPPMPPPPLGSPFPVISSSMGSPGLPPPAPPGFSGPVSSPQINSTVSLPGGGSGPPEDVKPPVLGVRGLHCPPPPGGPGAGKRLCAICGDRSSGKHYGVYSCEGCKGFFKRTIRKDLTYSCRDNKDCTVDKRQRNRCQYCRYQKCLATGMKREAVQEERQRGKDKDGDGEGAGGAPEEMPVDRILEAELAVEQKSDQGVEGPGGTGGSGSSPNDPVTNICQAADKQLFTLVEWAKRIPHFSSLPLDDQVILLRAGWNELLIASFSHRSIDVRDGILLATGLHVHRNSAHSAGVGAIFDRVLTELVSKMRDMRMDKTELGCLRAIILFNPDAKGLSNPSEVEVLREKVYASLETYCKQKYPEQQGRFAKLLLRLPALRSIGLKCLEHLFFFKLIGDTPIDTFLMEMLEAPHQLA
Chain of human Retinoic Acid Receptor beta (RARb), RARB (gene 5915) (P10826 whole entry, looked up): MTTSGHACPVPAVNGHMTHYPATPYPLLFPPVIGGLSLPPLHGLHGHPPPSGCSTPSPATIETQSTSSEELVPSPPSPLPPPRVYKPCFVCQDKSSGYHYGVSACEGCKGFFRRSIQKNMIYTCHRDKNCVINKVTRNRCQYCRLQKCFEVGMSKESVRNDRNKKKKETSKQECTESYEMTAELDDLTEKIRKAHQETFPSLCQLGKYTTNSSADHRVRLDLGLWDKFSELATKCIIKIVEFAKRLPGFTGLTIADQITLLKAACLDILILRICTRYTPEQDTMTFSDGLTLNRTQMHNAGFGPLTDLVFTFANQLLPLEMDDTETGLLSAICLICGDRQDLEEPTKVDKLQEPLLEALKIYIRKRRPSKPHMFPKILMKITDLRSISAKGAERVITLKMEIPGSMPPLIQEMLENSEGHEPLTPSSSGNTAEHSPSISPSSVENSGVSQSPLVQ
Chain of human Thyroid Receptor alpha (THRa1), THRA (gene 7067) (P10827 whole entry, looked up, the tested form may be a part): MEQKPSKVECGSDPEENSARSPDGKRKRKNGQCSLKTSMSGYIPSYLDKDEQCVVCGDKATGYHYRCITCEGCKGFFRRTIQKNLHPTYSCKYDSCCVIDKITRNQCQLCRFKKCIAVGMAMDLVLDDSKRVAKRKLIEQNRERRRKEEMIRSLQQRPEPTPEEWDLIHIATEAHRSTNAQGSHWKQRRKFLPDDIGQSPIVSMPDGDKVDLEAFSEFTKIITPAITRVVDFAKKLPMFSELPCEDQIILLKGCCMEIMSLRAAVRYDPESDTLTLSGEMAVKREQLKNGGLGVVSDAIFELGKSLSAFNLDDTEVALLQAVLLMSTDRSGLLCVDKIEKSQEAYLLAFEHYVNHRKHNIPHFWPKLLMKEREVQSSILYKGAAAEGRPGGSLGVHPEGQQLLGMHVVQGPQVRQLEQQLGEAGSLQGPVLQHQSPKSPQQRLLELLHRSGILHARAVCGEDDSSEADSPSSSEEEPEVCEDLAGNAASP
Chain of Retinoic acid receptor alpha (Homo sapiens) (P10276 whole entry, looked up, the tested form may be a part): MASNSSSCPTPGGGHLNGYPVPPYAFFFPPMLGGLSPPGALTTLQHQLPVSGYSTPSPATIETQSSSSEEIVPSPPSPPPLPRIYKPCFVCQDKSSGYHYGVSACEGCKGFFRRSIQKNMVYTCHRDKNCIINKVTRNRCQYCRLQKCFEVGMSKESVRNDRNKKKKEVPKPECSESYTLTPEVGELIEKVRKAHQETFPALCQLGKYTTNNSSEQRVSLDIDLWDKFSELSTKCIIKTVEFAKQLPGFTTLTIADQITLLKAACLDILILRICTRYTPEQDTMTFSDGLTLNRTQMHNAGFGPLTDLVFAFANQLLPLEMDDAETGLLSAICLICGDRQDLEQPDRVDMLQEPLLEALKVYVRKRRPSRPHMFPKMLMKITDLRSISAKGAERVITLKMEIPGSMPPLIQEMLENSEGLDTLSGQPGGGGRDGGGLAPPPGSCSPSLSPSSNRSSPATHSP
Chain of Nuclear receptor subfamily 1 group I member 2 (Homo sapiens) (O75469 whole entry, looked up, the tested form may be a part): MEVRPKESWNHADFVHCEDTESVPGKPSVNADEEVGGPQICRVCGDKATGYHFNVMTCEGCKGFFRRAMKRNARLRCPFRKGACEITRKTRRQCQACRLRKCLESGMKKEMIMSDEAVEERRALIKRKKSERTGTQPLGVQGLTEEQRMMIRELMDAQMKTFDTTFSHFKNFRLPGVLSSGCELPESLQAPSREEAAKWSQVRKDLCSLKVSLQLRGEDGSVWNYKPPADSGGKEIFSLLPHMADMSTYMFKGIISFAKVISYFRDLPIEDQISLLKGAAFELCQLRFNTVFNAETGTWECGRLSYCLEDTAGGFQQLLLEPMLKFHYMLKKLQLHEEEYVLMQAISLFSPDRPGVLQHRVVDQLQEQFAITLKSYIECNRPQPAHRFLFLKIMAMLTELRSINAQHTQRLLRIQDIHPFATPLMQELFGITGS
Chain of Peroxisome proliferator-activated receptor gamma (Homo sapiens) (P37231 whole entry, looked up, the tested form may be a part): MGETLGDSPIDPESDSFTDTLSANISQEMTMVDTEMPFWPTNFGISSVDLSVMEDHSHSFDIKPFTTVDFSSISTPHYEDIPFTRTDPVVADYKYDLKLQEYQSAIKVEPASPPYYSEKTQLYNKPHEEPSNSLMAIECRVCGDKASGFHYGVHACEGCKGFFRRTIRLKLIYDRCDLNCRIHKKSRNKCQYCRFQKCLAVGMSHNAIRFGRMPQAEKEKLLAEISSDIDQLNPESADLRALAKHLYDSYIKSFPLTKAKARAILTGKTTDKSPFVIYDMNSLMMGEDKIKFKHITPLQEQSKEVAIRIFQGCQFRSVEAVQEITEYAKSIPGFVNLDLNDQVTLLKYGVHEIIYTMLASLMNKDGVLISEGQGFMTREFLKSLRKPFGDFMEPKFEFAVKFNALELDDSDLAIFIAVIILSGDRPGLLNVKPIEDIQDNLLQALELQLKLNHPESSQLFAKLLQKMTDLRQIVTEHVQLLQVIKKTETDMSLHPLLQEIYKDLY
Chain of human Vitamin D Receptor (VDR), VDR (gene 7421) (P11473 whole entry, looked up, the tested form may be a part): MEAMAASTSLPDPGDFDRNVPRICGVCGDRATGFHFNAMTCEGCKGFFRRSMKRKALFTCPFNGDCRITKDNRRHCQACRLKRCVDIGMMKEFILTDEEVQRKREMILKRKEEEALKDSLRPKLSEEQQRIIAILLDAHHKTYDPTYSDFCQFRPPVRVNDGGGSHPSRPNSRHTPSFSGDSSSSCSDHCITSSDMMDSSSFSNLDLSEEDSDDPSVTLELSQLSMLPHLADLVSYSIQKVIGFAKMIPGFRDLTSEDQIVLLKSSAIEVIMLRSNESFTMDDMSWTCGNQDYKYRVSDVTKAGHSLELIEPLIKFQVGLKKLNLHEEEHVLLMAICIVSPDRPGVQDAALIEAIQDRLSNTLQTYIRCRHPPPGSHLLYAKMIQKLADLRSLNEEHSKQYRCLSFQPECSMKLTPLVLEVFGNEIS
Chain of Retinoic acid receptor RXR-alpha (Homo sapiens) (P19793 whole entry, looked up, the tested form may be a part): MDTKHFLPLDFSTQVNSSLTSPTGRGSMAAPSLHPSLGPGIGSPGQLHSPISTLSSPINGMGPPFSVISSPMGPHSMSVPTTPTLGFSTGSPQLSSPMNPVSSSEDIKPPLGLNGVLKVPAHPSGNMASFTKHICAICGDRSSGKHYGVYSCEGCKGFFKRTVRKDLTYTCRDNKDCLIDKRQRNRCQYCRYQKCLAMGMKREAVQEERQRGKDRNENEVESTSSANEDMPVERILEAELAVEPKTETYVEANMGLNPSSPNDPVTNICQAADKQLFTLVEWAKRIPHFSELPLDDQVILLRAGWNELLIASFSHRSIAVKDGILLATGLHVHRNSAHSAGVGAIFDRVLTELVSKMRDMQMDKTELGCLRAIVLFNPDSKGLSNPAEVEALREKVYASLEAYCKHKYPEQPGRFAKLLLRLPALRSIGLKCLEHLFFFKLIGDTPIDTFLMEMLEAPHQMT
Chain of human Retinoic Acid Receptor gamma (RARg), RARG (gene 5916) (P13631 whole entry, looked up, the tested form may be a part): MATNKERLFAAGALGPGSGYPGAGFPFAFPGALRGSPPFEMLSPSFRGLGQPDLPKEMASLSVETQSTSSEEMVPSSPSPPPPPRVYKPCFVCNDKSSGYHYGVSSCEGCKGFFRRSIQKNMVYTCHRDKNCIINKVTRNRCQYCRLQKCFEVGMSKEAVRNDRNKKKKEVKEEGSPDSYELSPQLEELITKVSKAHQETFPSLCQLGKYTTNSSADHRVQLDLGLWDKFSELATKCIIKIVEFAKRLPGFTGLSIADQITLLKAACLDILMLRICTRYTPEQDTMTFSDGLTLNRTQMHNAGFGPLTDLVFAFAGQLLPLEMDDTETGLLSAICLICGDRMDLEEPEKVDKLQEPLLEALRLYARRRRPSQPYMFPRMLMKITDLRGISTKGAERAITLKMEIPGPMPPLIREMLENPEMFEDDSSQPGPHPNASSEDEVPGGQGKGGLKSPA
Chain of E-selectin (Homo sapiens) (P16581 whole entry, looked up): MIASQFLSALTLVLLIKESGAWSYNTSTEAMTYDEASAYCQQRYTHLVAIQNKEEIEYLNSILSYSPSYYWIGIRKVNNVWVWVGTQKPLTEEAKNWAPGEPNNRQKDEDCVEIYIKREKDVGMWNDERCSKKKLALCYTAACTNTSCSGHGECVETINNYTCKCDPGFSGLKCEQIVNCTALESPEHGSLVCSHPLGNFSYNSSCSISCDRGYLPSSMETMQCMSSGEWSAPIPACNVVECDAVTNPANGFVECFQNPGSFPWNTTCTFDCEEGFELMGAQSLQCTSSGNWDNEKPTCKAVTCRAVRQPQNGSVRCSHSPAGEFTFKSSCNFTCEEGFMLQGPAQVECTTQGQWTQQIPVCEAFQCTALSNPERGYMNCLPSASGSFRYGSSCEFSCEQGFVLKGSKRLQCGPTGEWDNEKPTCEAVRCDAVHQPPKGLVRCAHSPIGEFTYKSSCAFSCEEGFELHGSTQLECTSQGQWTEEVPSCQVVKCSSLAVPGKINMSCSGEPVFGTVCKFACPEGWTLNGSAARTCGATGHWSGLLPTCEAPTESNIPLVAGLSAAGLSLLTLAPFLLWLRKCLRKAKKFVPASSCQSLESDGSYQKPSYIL

CC(C)[C@@H](Nc1ccc(C(F)(F)F)cc1Cl)C(=O)OC(C#N)c1cccc(Oc2ccccc2)c1 (stereo not given in full)
active: [3] 5110 nM | [4] 510 nM
inactive: [1] | [2] | [5] | [6]

[Cl][Sn]([c]1ccccc1)([c]1ccccc1)[c]1ccccc1
active: [7] 318 nM | [8] 51.8 nM | [3] 46.4 nM | [9] 233 nM | [10] 0.965 nM | [12] 154 nM | [13] 126 nM | [14] 292 nM | [15] 66 nM | [16] 81.7 nM | [17] 298 nM
inactive: [11] | [6]

CCN(N=O)C(N)=O
inactive: [1] | [2] | [3] | [4] | [9]

CCNc1nc(NCC)nc(SC)n1
inactive: [1] | [2] | [3] | [4] | [5] | [10] | [11]

Oc1ccc(Cc2ccc(O)cc2)cc1
active: [3] 15800 nM
not listed: [1] | [2] | [5] | [6]
inactive: all other assays above

O=S(=O)(C(Cl)(Cl)Cl)C(Cl)(Cl)Cl
inactive: [3] | [9] | [6]
active: [7] 2900 nM | [8] 200 nM | [10] 20000 nM | [13] 3320 nM | [14] 1900 nM | [15] 1160 nM | [16] 852 nM | [17] 5320 nM
